Giardia FBPA inh – blocks Giardia fructose-bisphosphate aldolase activity; A8B2U2; purified Giardia FBPA; Potency, µM (highest dose often 59.6 µM), without a hit: at the top dose activity, negative = inhibition, hits mostly inhibitors; 0.71% of 290,000 active; AID 2451; also: potency is read from the fitted curve at half-maximal effect; nearly all actives have a fitted effect of over 55% in size
Target sequence (A8B2U2 whole entry, looked up): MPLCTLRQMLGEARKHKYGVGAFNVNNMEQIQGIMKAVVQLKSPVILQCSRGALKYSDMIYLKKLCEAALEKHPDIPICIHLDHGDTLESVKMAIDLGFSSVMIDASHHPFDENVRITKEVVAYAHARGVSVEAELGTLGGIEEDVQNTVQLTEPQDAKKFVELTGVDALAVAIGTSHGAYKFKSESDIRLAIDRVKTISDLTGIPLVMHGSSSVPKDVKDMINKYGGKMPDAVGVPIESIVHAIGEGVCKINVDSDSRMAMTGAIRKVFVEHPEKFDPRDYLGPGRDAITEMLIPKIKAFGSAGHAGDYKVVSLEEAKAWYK
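Giardia FBPA (40 nM reagent) was preincubated 10 min at RT with compound (up to 57.5 uM final), then substrate plus GAPDH/TPI/NAD/arsenate coupling system with diaphorase/resazurin was added; resorufin fluorescence (525/598 nm) was read after 20 min.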
HCV inh – blocks hepatitis C virus; Huh7.5.1 HCVcc-Cre infection, luciferase reporter, 44 h; Potency, µM (series often up to 41.8 µM), inactives show at the top dose activity change, negative = inhibition, actives largely listed as inhibitors; 3.4% of 340,000 active; AID 651820; also: potency is read from the fitted curve at half-maximal effect
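Reporter virus HCVcc-Cre (~0.5 moi) infects cells exposed to compound; seeding density 1,000 cells/well with 4 h settling beforehand. Luminescence, 15 sec read, taken 44 h post-infection following a 15 min RT substrate incubation.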
FMDV inh – foot and mouth disease virus antiviral activity; Potency, µM (top dose mostly 57.9 µM), inactives show top-dose activity change, negative = inhibition, hits mostly inhibitors; FMDV antiviral cell-based qHTS; 1.2% of 410,000 active; calls by dose curve; tested in HEK293T cells; also: read-out not given here; potency is read from the fitted curve at half-maximal effect; nearly all actives have a fitted effect of over 45% in size
Lassa entry inh – blocks Lassa virus binding to or entry into cells. Lassa virus pseudotype entry inhibition, cell reporter. Potency, µM (doses to about 37.9 µM), for inactives: at the highest dose activity change, negative = inhibition, usual class: inhibitors. 1.2% of 300,000 active. AID 540256; calls by dose curve; tested in HEK293 cells; also: potency is read from the fitted curve at half-maximal effect; nearly all actives have a fitted effect of over 50% in size
HCMV inh – inhibitors of human cytomegalovirus; activity change, negative = inhibition, % at 57.5 µM; 4.5% of 410,000 active; HFF cells, HCMV-luciferase reporter, 72 h; active compounds read low; in the data active = activity change below about -60%; inconclusive = no clear call, values can overlap the other calls; inactive = above about -39%
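Inhibition of viral replication was scored as loss of reporter luminescence in HFFs infected with HCMV-luciferase (MOI 1 PFU/cell) for 72 h; compounds tested at 2 doses, normalized to buffer and Salinomycin controls.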
MARV entry inh – Marburg virus entry inhibition; AID 540276; 1.8% of 300,000 active; Marburg virus pseudotyped entry inhibition, cell reporter; Potency, µM (titrated, usually from 37.8 µM), inactives show top-dose activity change, negative = inhibition, usual class: inhibitors; calls by dose curve; tested in HEK293 cells; also: potency is read from the fitted curve at half-maximal effect
An asterisk follows results filed as active; ? = inconclusive; / = no result shown; ! = a repeat was not active; [ ] = remark or other dose. An excerpt weighted towards active compounds, which were near 8.3% of everything screened. Unless noted, calls follow the shape of the dose curve; as a rule, active = well fitted curve in the direction sought with a large enough effect; inconclusive = small, poorly fitted or top-dose-only effect, or another doubt; inactive = no such curve, though single readings can be large; an effect the other way counts as inactive or inconclusive. % is scaled to controls: 0 for no effect and ±100 for the full control effect.

SMILES	Giardia FBPA inh	HCV inh	FMDV inh	Lassa entry inh	HCMV inh	MARV entry inh
Cn1c(SCC2CCCO2)nnc1C1CCN(Cc2ccc(-c3cccc(Cl)c3)o2)CC1 (centres undefined)	/	/	-9.5%	/	/	/
Cc1ccc(Nc2cc(C(=O)NCCCN3CCOCC3)c3ccccc3n2)cc1C	14.2%	22.4µM*	-4.5%	/	-9.9	/
N#C/C(=N/Nc1ccc([N+](=O)[O-])cc1)C(=N)N1CCCCC1	-22.8%	3.1%	30.0%	?	48.4	-24.8%[46.1 µM]
Cc1ccc(Oc2ccc(S(=O)(=O)N3CCOCC3)cc2C(N)=O)c(-n2nc3ccccc3n2)c1	0.2%	-14.3%	-23.0%	?	-84.9*	?
Cc1ccccc1OCC(=O)N/N=C/c1cccc(Oc2ccc([N+](=O)[O-])cc2[N+](=O)[O-])c1	?	11.2µM*	0.0%	?	?	?
Cc1ccc2c(=O)cc(C(=O)Nc3ccc(S(=O)(=O)N4CCC(C)CC4)cc3)oc2c1C	/	/	-2.8%	0.4%[46.1 µM]	9.5	?
CCC(C)(C)C1CCC(=NNc2nc3ccccc3[nH]2)CC1 (centres undefined)	1.4%	?	-16.7%	8.2µM*	?	?
Cc1cc(/C=C2\SC(=S)N(Cc3ccco3)C2=O)c(C)n1-c1ccccc1	-3.4%	?	0.0%	?	-67.4*	?
C[C@@H]1CN([C@@H](C)CO)S(=O)(=O)c2ccc(/C=C/c3ccccc3)cc2O[C@@H]1CN(C)Cc1ccc(C(=O)O)cc1	/	/	-15.1%	/	0.4	/
COc1ccccc1-c1ccc2ncnc(N(C)C)c2c1	-12.9%	/	?	/	/	/
COc1ccc(NS(=O)(=O)c2cccc(C(=O)NCC(c3ccccc3)N(C)C)c2)cc1 (centres undefined)	/	0.7%	0.1%	0.9%	-12.7	1.9%
C[C@H]1NS(=O)(=O)c2cccc(Cl)c2O[C@@H]1c1ccccc1	/	/	/	/	0.8	/
O=C1Nc2ccccc2/C1=C/c1ccccc1F	-5.6%	?	-10.0%	0.9%[46.1 µM]	18.1	-7.6%[46.1 µM]
O=C(CCN1CCOCC1)NNC(=O)/C(=C/c1ccccc1)NC(=O)c1ccccc1	4.6%	18.9%	-9.5%	11.2µM*	1.2	?
Cc1cc(OCC(=O)Nc2ccncc2)ccc1Br	1.4%	-12.0%	?	1.3%	-90.1*	-0.2%
O=C(c1ccccc1F)N1CCN(S(=O)(=O)c2ccc3ccccc3c2)CC1	5.9%	-25.3%	-21.1%	/	-39.2	/
CCOc1ccc(NC(=S)NNc2ccnc3cc(Cl)ccc23)cc1	-5.9%	3.16µM*	?	-0.5%	54.4	?
CCOc1ccccc1N(CC(=O)NCC1CCCO1)C(=O)CNS(=O)(=O)c1ccccc1 (centres undefined)	-0.4%	-10.5%	4.5%	5.3%	-68.8*	-3.7%[46.1 µM]
COc1ccc(CCNC(=O)CCCCn2c(=O)c3ccccc3n(CC(=O)Nc3c(C)cccc3C)c2=O)cc1OC	/	/	-8.2%	3.5%[46.1 µM]	-109.3*	-1.5%[46.1 µM]
Cc1ccc(N2CC(NC(=O)/C=C\c3ccc4c(c3)OCO4)CC2=O)cc1C (centres undefined)	/	/	-20.8%	-20.9%[46.1 µM]	112.7	/
O=C(NCc1cccc(Cl)c1)C1CCN(c2nn3cc(-c4ccc(F)cc4)nc3s2)CC1	/	/	31.2%	24.1%[46.1 µM]	16.5	/
CN(C)CCC(c1ccccc1)c1ccccn1 (centres undefined)	-0.6%	5.01µM*!	-12.3%	13.5%	-8.6	?
Cc1nc2ccccc2n1CC(O)COc1ccc(C(=O)O)cc1 (centres undefined)	/	/	5.4%	-18.3%[46.1 µM]	-4.9	13.8%[46.1 µM]
COc1ccc(C(CC(=O)c2ccccc2)S(=O)(=O)c2ccc(C)cc2)cc1 (centres undefined)	0.7%	?	79.2%	-2.7%	-105.4*	0.8%
CC1Cc2nc(SCC(=O)c3ccccc3)n(Cc3ccccc3)c(=O)c2S1 (centres undefined)	2.7%	11.2µM*	15.4%	/	-9.7	/
SMILES	Giardia FBPA inh	HCV inh	FMDV inh	Lassa entry inh	HCMV inh	MARV entry inh
COc1ccc(NC(=O)CN(C)C(=O)c2cccc(S(=O)(=O)N3CCN(C)CC3)c2)cc1	/	-8.6%	-16.7%	9.1%	-22.9	0.3%[46.1 µM]
NC(=O)C1CCN(C(=O)CSc2ccsc2[N+](=O)[O-])CC1	-0.1%	15.1%	-4.6%	/	-25.8	/
CCc1cccc(NC(=O)C(Cc2ccccc2)n2cccc2)c1 (centres undefined)	/	/	3.8%	/	-19.5	?
O=C(C1CCC1)N1CCCc2cc(S(=O)(=O)Nc3ccc(F)cc3)ccc21	/	/	23.9%	?	-11.6	/
O=C(NCCCN1CCOCC1)c1cc(-c2ccccc2)nc2ccccc12	/	2.5%	9.5%	0.4%[46.1 µM]	-24.2	-3.8%
CCOc1ccc(N2C(=O)c3[nH]nc(-c4ccc(OC)cc4)c3C2c2cccs2)cc1 (centres undefined)	/	/	39.8µM*	?	-95.5*	7.94µM*
CSc1nc2c(=O)[nH]cnc2s1	/	/	/	/	-9.0	/
CCOc1ccc(/C=N/OCC(=O)Nc2ccc(OCc3ccccc3)cc2)cc1OC	1.6%	-13.3%	6.9%	-0.7%	17.0	?
COc1ccc(NC(=O)CN(Cc2ccccc2)Cc2ccccc2)cc1S(N)(=O)=O	-2.9%	21.2%	46.0%	-0.2%	-62.3*	-8.1%
COc1cccc2ccc(CN3CCC4(CC3)c3ccccc3[C@@H](NC(=O)c3ccccc3)[C@@H]4O)nc12	/	/	-1.2%	/	/	/
CCCn1c(=O)c2sccc2n2c(CCCC(=O)NC3CCC(C)CC3)nnc12 (centres undefined)	/	/	1.6%	19.8%[46.1 µM]	-16.7	/
N#C/C(=C\c1c(Oc2ccc(Cl)cc2)nc2ccccn2c1=O)C(=O)NC1CCS(=O)(=O)C1 (centres undefined)	6.3%	-27.5%	20µM*	3.55µM*	23.0	?
COc1cc(-n2nc(C)c3c2OC(N)=C(C#N)C3c2ccccc2)c(Cl)c(Br)c1O (centres undefined)	-12.2%	?	22.4µM*	-0.4%	/	-54.4%
O=C(NCc1cccs1)c1nc2c(nnn2Cc2ccccc2Cl)c(=O)[nH]1	4.4%	5.01µM*	?	11.2µM*	-102.3*	?
CC[N@+]1(C)CCC[C@H](OC(=O)C(O)(c2ccccc2)c2ccccc2)C1	/	/	/	/	/	8.8%
COc1ccc(S(=O)(=O)N2CCSC2c2ccc(OC)c(OC)c2)cc1 (centres undefined)	11.2%	7.4%	?	-28.5%	-62.4*	2.1%
O=C(NCC1CCN(Cc2ccc(F)cc2)CC1)C1CCCN(c2ncnc3c2nc2n3CCCCC2)C1 (centres undefined)	/	?	-14.5%	/	-61.5*	/
